From PubChem BioAssay come the findings set out here.

A number with no mark means an inactive call. No rule for the calls is given here.

In general, inhibition refers to the drop in the measured response relative to a control, in per cent.

Pantothenate synthetase (Mycobacterium tuberculosis (strain ATCC 25618 / H37Rv)), sequence (P9WIL5 whole entry, looked up): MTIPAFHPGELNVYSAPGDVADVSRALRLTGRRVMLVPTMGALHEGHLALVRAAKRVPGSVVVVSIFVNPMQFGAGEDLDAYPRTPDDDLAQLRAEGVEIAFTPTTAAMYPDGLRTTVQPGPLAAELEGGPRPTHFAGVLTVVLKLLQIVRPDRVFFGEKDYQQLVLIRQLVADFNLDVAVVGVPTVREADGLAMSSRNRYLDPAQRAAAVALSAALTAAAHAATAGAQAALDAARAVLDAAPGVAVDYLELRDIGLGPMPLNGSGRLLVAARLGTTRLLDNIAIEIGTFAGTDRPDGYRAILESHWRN

This test concerns the target Pantothenate synthetase (Mycobacterium tuberculosis (strain ATCC 25618 / H37Rv)) (UniProt P9WIL5). As to the kind of experiment: Recombinant Mtb pantothenate synthetase (PanC) inhibitors, coupled enzyme, confirmatory (AID 375).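 Also: 0% = full reaction with vehicle and 100% = no enzyme background.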 The settings on record: coupled enzyme assay; at 10 µM, hits give high values.
Take `COc1ccc(NC(=O)Nc2ccccc2C)c(OC)c1`: the inhibition was 0%.
The figure for `O=C1CC(c2cccs2)CC2=C1C(c1ccccc1)n1ncnc1N2` (configuration not stated) is 3%; for `O=C(NCC1CCCO1)c1cccc(N2CCCC2=O)c1` (configuration not stated) it is 0%; for `CC(C)Cc1nnc(NC(=O)CCC(=O)N2CCOCC2)s1` it is 0%.
On to `COc1ccc(OC)c(C(=O)CSc2nnc(-c3ccc(OC)c(OC)c3)o2)c1`, for which the inhibition was 11%.
As for `COc1ccccc1C(=O)Nc1ccc(S(=O)(=O)N2CCCC2)cc1`, the figure is 4%; as for `N#Cc1nc(-c2cccs2)oc1NCc1ccc(Cl)cc1`, 0%.
As for `COc1cccc(Nc2nnc(SCC(=O)N3CC(C)OC(C)C3)s2)c1` (configuration not stated), the figure is 2%; as for `COC(=O)CCC(=O)Nc1ccc(S(=O)(=O)N2CCCCCC2)cc1`, 0%.
As for `Cc1cccc(-n2ncc3c(NCc4cccnc4)ncnc32)c1`, the figure is 7%; as for `N#Cc1cnc2sc3ccccc3n2c1=N`, 3%; as for `Cc1sc2nc(CN3CCN(S(=O)(=O)c4cccc5nonc45)CC3)[nH]c(=O)c2c1C`, 0%.
For the compound `CCOC(=O)N1CCN(C(=O)c2cn(CC)c3cc(N4CCN(C)CC4)c(F)cc3c2=O)CC1`, the inhibition was 0%.
The figure for `COc1ccc(-c2noc(CCN3C(=O)c4ccccc4C3=O)n2)cc1OC` is 7%; for `Cn1c(=O)c2c(nc(NCc3ccc4c(c3)OCO4)n2Cc2ccccc2F)n(C)c1=O` it is 3%.
Regarding `Cc1cc(C(=O)COC(=O)c2n[nH]c3ccccc23)c(C)n1C`, the inhibition is 0%.
As for `Cn1c(=O)c2c(nc(SCCCO)n2Cc2ccccc2Cl)n(C)c1=O`, the figure is 3%; as for `Cn1c2c(c(=O)n(C)c1=O)C(NC(=O)C(C)(C)C)(C(F)(F)F)C(=O)N2` (configuration not stated), 0%; as for `O=C(CSc1ccc(-c2ccccc2)nn1)N1CCOCC1`, 0%.
For `Cc1ccc(C)c(NS(=O)(=O)c2ccc(NC(=O)c3ccco3)cc2)c1`, the inhibition is 0%.
On to `COC(=O)CCCCCNc1ccc(C(=O)OC)cc1N`, for which the inhibition is 0%.
The figure for `CCN1CCN(C(c2cccs2)C(C)NC(=O)c2ccccc2)CC1` (configuration not stated) is 12%.
